The target of assay [1] is Tumor necrosis factor receptor superfamily member 10B (Homo sapiens) (UniProt O14763). Kind of assay: viability loss of caspase-8 NB7 cells with TRAIL – with/without TRAIL, luminescence panel, confirmation (AID 651596). The following applies: NB7 neuroblastoma + caspase-8, TRAIL sensitization, NB7 Caspase-8, with TRAIL, mean of runs, at 10 µM, stronger effect = higher value.
Experiment in assay [2]: as above
The following applies: NB7 neuroblastoma + caspase-8, without TRAIL, NB7 Caspase-8, without TRAIL, mean of runs, at 10 µM.

Sequence of Tumor necrosis factor receptor superfamily member 10B (Homo sapiens) (O14763 whole entry, looked up): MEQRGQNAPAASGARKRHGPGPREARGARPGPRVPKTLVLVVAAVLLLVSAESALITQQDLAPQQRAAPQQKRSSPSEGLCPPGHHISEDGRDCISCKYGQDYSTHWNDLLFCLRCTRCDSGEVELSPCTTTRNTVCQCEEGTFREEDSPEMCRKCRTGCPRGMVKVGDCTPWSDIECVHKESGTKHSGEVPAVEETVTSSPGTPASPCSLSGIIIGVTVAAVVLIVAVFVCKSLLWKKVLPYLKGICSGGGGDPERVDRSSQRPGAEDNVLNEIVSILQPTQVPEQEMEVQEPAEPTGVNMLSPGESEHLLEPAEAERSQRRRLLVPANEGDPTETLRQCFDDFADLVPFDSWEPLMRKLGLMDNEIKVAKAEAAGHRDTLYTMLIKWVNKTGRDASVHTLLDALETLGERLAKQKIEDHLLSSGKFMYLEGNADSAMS

`COc1ccc(/C=N/Nc2cc(C)nc3ccc(Br)cc23)cc1`: the values for the activity in assay [1] and in assay [2] were 61% and 78%, respectively.
Regarding `CCOC(=O)c1nnn2c1nc(Nc1cccc(C(F)(F)F)c1)c1ccccc12`, the activity in assay [1] is 8.35%; in assay [2], 52.4%.
For `O=C(/C=C/c1cccc(F)c1)N1CCc2ccccc21`, the activity was 55.1% in assay [1] and 52.8% in assay [2].
With `COc1ccc2sc(N(CCCN(C)C)C(=O)c3ccc(S(=O)(=O)N4CCc5ccccc5C4)cc3)nc2c1`, the figures for the activity in assay [1] and in assay [2] were 82.4% and 69.3%, respectively.
As to `COc1ccc(-c2cc3nc4n(c(=O)c3s2)CCC4)cc1`, the activity in assay [1] worked out at 71.1%; in assay [2], 70.4%.
In the case of `CCOC(=O)c1ccc(N=c2sc(C(=O)OC)cc(=O)n2-c2ccc(C(=O)OCC)cc2)cc1`, the activity in assay [1] was 67.6%; in assay [2], 37.6%.
On to `COC(=O)c1ccc(-c2nc3ccccc3[nH]2)cc1`, for which the activity in assay [1] was 80.7%; in assay [2], 84.4%.
Regarding `COc1ccc(C2NN=C(c3ccc(C)cc3)S2)cc1OC` (stereo not drawn), the values for the activity in assay [1] and in assay [2] were 60% and 55%, respectively.
In the case of `COc1ccc2c(n1)Sc1nc3ccccc3nc1N2`, the activity in assay [1] worked out at 4.47%; in assay [2], 4.42%.
With `CC(=O)Oc1ccc(/C=C/c2nc3ccccc3c(=O)o2)cc1`, the activity in assay [1] is 80.2%; in assay [2], 75.2%.
`CN(C)c1ccc(C=Nc2ccccc2C(N)=O)cc1`: the activity in assay [1] was determined as 85.3%; in assay [2], 86.5%.
Take `CCc1ccc([C@H]2[C@@H]3C(=O)C[C@@H]4C(=O)N(c5ccccc5)C(=O)[C@@H]4[C@@H]3CN2S(=O)(=O)c2ccc(C)cc2)cc1`: the activity in assay [1] was -4.35%; in assay [2] it was -7.2%.
As to `Cc1ccc(-c2csc(NC(=O)CSc3nnc4c(n3)[nH]c3ccccc34)n2)cc1`, the activity in assay [1] stood at 42.5%; in assay [2], 24.3%.
The like results for `Cc1ccc(NC(=O)c2ccc(CSc3nnnn3C)cc2)cc1` were, in that order, 44.9% and 37.7%.
With `Cc1ccc(NC(=O)c2ccc3nsnc3c2)c(Cl)c1`, the activity was determined as 60.6% in assay [1] and 58.2% in assay [2].
On to `O=C(Nc1nc(=O)c2ccccc2s1)c1ccc(Cl)cc1`, for which the values for the activity in assay [1] and in assay [2] were 66.1% and 72.6%, respectively.
As to `COc1cccc2sc(N(C)c3ccccc3)nc12`, the results for the activity in assay [1] and in assay [2] were 58.3% and 61.2%, respectively.
`CCCCCCCCCCCC1N=C(N)NC(CCCO)=C1C(=O)OC` (stereo not drawn): the activity amounted to 16.3% in assay [1] and 18.3% in assay [2].
Take `O=C(NCCOc1ccccc1)c1cccc2c1C(=O)c1ccc(Cl)cc1S2(=O)=O`: the values for the activity in assay [1] and in assay [2] were 35.6% and 54.2%, respectively.
On to `Cc1ccc2oc(-c3ccccc3)c(C(=O)O)c(=O)c2c1`, for which the results for the activity in assay [1] and in assay [2] were 29.9% and 39.2%, respectively.
Take `C=C(C)c1cc2c(ccc3ccc(=O)oc32)o1`: the activity in assay [1] came out at 92.6%; in assay [2], 91%.
For `COc1ccc(-c2ccc3sc4ccccc4c(=O)c3c2)cn1`, the figures for the activity in assay [1] and in assay [2] were 63.2% and 61.5%, respectively.
The like results for `CC1CCc2c(sc(/N=C/c3ccco3)c2C(N)=O)C1` (stereo not drawn) were, in that order, 54.1% and 56.5%.
Turning to `COc1ccc(C2C(C(=O)N3CCC(C)CC3)c3ccccc3C(=O)N2C)cc1` (stereo not drawn), the activity in assay [1] came out at 67.2%; in assay [2] it was 68.5%.
On to `Cc1ccc(C(=O)N/N=C\c2ccccc2[N+](=O)[O-])cn1`, for which the activity worked out at 47.5% in assay [1] and 43.6% in assay [2].
In the case of `O=C(NC1=NC2CCCCC2N1)c1ccccc1` (stereo not drawn), the figures for the activity in assay [1] and in assay [2] were 62.8% and 52.1%, respectively.
For the compound `COc1ccc2cc3cc(C(=O)N4CCCCCC4)oc3nc2c1`, the figures for the activity in assay [1] and in assay [2] were 45.1% and 41.9%, respectively.
Consider `c1ccc2nc3c(nc2c1)[nH]c1ccccc13`, for which the activity in assay [1] is 45.7%; in assay [2], 44.5%.
As to `C/C(=N\Nc1nc2ccccc2s1)c1cccs1`, the activity in assay [1] was determined as 52.8%; in assay [2] it was 30.2%.
For the compound `Cc1ccc(C(=O)Nc2ccc3c(c2)OCCO3)cc1`, the activity in assay [1] was 90.4%; in assay [2], 90.2%.
Taken in the same sequence, the figures for `O=C(C#Cc1ccccc1)c1ccccc1` were 54% and 96.6%.
As for `COc1ccc(Oc2c(Cl)cnn(-c3ccc(F)cc3)c2=O)cc1`, the activity in assay [1] turned out to be 98%; in assay [2] it was 94.2%.
As for `COc1ccc(C(=O)Nc2ccc3[nH]ncc3c2)cc1`, the values for the activity in assay [1] and in assay [2] were 78.3% and 77.1%, respectively.
Take `COc1ccc2nc(-c3cccc(N)c3)[nH]c2c1`: the activity in assay [1] was found to be 55.8%; in assay [2] it was 41.4%.
On to `COc1cccc(/C=C2\CCc3ccccc3C2=O)c1`, for which the activity in assay [1] was determined as 83.4%; in assay [2], 78.5%.
The like results for `COc1ccc2oc(-c3ccc(NC(=O)c4ccc(N5CCOCC5)c([N+](=O)[O-])c4)cc3)nc2c1` were, in that order, 52% and 24.4%.
Regarding `N/C(CCS(=O)(=O)c1ccc(Cl)cc1)=N\OC(=O)c1ccc(Cl)cc1`, the activity is 98.2% in assay [1] and 93.3% in assay [2].
Consider `CCOc1ccc2nc(N3C(=O)CNC3=S)sc2c1`, for which the values for the activity in assay [1] and in assay [2] were 65.2% and 60.6%, respectively.
With `COc1ccc(-c2ccc3c(c2)S(=O)(=O)c2cccc(C(=O)NCCOc4ccccc4Cl)c2C3=O)cc1OC`, the values for the activity in assay [1] and in assay [2] were 91.2% and 77.8%, respectively.
On to `O=C(Nc1ccc2c(c1)OCCO2)c1ccc(Cl)cc1Cl`, for which the activity in assay [1] was 72.8%; in assay [2], 66.6%.
Taken in the same sequence, the figures for `CCC(=O)c1ccc(OCC(=O)OCC(=O)N2CCCc3ccccc32)cc1` were -9.15% and -14.8%.
For `CC1(C)CC(=O)C=C(c2ccc(-c3ccc4[nH]ccc4c3)cc2)C1=O`, the figures for the activity in assay [1] and in assay [2] were 67.8% and 64.4%, respectively.
Consider `Cc1ccc(C2CC2c2n[nH]c(=S)n2-c2ccc(Cl)cc2)cc1` (stereo not drawn), for which the figures for the activity in assay [1] and in assay [2] were 63% and 45.3%, respectively.
The like results for `C#Cc1cccc(Nc2nc(NCc3ccccc3OC)nc3ccsc23)c1` were, in that order, 52.1% and 37.5%.
`COc1ccc(C2NN=C(c3ccc(C)cc3)S2)cc1` (stereo not drawn): the activity stood at 51.8% in assay [1] and 42.1% in assay [2].
As to `Cc1ccc(/C=N/NC(=O)c2cc(C)oc2C)cc1`, the activity in assay [1] is 45.1%; in assay [2], 55%.
Turning to `Cc1cc(NC(=O)CSc2nnc(-c3ccc4c(c3)OCCO4)o2)no1`, the activity in assay [1] was 52.1%; in assay [2], 58.8%.
As to `Cc1ccc(Nc2nc(N)c3ccccc3n2)cc1C`, the figures for the activity in assay [1] and in assay [2] were 83% and 78%, respectively.
In the case of `COc1ccccc1/C=C/C(=O)Nc1ccc2c(c1)OCCO2`, the activity came to 66.6% in assay [1] and 73.5% in assay [2].

For the origin of these results see PubChem BioAssay.
